For some of these results: Results with a measured potency or affinity are listed apart.
Columns and labels:
Design in all cases: scale not given: direction of the effect not stated beside the values
[1] = molecular target: Protein translocase subunit SecA (Escherichia coli (strain K12)) (UniProt P10408); assay: Assay to Identify E. coli SecA ATPase Inhibitors; type: functional; settings: 30 µM
[2] = molecular target: T1, Ubiquitin-activating enzyme e1, putative (Leishmania donovani (strain BPK282A1)) (UniProt E9BSI1); assay: Leishmania donovani Ubiquitin Activating Enzyme (LdE1); type: functional; settings: 30 µM
T1 sequence (whole entry): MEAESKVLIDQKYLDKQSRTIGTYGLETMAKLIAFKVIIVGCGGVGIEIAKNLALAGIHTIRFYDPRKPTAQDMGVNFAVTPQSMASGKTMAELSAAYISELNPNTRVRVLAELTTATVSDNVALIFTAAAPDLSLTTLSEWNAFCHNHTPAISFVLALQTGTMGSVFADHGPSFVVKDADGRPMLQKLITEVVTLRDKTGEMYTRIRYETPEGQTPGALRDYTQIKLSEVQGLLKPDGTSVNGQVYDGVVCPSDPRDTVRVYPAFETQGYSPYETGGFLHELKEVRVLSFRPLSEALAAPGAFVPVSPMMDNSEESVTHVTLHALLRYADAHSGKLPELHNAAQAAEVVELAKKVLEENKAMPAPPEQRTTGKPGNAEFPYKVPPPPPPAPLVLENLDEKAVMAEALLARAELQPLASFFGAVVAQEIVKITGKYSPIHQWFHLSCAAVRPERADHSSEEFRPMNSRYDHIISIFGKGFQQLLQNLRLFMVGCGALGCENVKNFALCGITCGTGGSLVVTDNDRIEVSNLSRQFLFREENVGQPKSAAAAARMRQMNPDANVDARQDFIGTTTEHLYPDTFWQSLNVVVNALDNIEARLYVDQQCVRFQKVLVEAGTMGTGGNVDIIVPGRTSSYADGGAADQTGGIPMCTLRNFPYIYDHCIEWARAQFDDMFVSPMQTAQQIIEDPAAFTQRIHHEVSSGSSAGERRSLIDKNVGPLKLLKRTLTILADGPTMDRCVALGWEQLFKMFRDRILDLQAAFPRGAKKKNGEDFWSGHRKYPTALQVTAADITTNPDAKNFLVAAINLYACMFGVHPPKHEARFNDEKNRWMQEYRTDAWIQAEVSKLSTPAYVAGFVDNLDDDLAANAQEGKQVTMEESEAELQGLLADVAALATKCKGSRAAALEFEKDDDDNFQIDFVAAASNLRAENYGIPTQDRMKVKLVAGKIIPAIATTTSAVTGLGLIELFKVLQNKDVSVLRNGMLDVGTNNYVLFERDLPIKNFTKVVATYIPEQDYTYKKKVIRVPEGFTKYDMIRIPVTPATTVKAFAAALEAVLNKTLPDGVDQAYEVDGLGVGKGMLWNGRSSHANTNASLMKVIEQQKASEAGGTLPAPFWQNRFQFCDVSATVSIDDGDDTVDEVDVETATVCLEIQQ

[3] = molecular target: AMP-activated protein kinase, AMPK (Homo sapiens) (UniProt P54646+O43741+P54619+Q9UGJ0+Q9Y478+Q13131+Q9UGI9); assay: AMP-dependent Kinase enzyme assay. An in vitro enzyme assay that detects ADP turnover that is directly proportional to AMPK activity. This uses naive AMPK that is activated during the assay with MK-8722; type: functional; settings: 30 µM
[4] = molecular target: Sialic acid-binding Ig-like lectin 9 (Homo sapiens) (UniProt Q9Y336); assay: Hs-Siglec9 ALPHAscreen SOP 20170721; settings: 10 µM
Trypanosoma cruzi = assay: Trypanosoma cruzi phosphomannomutase and mannose-1-phosphate guanylyltransferase assay; type: functional; settings: 10 µM
[5] = molecular target: T2, Arginase-2, mitochondrial (Homo sapiens) (UniProt P78540); assay: in vitro enzyme assay to detect the production of urea directly proportional to the activity of Arginase II; type: functional; settings: 33.3 µM; note: in the data most compounds retested in dose-response had high values
T2 sequence (whole entry): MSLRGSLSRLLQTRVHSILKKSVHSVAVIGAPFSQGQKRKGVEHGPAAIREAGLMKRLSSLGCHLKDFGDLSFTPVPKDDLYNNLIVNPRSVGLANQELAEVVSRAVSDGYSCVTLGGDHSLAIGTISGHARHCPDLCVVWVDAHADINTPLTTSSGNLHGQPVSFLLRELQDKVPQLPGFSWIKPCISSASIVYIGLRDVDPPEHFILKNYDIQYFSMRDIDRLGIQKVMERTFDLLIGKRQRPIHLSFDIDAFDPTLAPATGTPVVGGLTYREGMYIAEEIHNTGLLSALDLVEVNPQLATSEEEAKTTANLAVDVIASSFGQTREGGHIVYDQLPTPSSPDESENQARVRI

[6] = molecular target: T3, Proteasome subunit beta (Trypanosoma cruzi) (UniProt O96673); assay: Trypanosoma cruzi proteasome chymotrypsin-like activity (TcProtChymo) assay.; note: in the data most compounds retested in dose-response had high values; type: functional; settings: 9.37 µM
T3 sequence (whole entry): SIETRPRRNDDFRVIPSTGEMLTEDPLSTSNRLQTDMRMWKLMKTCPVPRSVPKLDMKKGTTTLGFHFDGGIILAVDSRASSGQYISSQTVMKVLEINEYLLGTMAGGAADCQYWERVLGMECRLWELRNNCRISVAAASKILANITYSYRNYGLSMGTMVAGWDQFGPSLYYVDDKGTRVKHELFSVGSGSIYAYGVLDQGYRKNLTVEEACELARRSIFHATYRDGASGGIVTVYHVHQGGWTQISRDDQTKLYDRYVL

Homo sapiens = species on record: Homo sapiens; assay: To identify inhibition of the IFN signalling (Jak-Stat) pathway via expression of an eGFP reporter gene under the control of an IFN-stimulated response element (ISRE) containing MxA promoter.; type: functional; settings: 30 µM
[7] = molecular target: T4, Tyrosyl-tRNA synthetase, putative (Trypanosoma cruzi (strain CL Brener)) (UniProt Q4DSP6); assay: Trypanosoma cruzi tyrosyl tRNA synthetase (TcYRS) _High Tyrosine SOP; type: functional; settings: 30 µM; note: in the data most compounds retested in dose-response had high values
T4 sequence (whole entry): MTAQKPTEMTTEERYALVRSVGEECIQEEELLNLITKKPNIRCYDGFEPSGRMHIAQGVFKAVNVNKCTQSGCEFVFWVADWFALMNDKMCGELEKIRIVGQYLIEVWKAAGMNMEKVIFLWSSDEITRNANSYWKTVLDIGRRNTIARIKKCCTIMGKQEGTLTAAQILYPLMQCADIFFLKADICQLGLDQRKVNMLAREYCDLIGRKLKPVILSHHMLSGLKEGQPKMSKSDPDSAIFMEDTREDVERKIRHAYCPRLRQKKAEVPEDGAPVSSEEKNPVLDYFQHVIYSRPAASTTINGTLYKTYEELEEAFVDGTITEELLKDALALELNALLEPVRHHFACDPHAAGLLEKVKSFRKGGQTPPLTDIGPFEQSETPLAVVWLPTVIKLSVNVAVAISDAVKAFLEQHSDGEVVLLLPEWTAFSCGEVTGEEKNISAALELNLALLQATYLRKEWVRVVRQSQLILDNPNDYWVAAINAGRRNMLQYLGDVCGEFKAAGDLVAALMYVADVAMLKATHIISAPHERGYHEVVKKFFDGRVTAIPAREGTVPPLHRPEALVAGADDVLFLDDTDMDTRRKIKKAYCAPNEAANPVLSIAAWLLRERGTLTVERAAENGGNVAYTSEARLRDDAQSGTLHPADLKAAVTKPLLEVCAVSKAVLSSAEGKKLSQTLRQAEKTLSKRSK

[8] = molecular target: T4, Tyrosyl-tRNA synthetase, putative (Trypanosoma cruzi (strain CL Brener)); assay: Trypanosoma cruzi tyrosyl tRNA synthetase (TcYRS) SOP; type: functional; settings: 30 µM
[9] = molecular target: Chromo domain-containing protein 1 (Saccharomyces cerevisiae (strain ATCC 204508 / S288c) (Baker's yeast)) (UniProt P32657); assay: ScCHD-1 Enzyme Inhibition Assay; type: functional; settings: 30 µM; note: in the data most compounds retested in dose-response had high values
Chain of Chromo domain-containing protein 1 (Saccharomyces cerevisiae (strain ATCC 204508 / S288c) (Baker's yeast)) (P32657 whole entry, the tested form may be a part): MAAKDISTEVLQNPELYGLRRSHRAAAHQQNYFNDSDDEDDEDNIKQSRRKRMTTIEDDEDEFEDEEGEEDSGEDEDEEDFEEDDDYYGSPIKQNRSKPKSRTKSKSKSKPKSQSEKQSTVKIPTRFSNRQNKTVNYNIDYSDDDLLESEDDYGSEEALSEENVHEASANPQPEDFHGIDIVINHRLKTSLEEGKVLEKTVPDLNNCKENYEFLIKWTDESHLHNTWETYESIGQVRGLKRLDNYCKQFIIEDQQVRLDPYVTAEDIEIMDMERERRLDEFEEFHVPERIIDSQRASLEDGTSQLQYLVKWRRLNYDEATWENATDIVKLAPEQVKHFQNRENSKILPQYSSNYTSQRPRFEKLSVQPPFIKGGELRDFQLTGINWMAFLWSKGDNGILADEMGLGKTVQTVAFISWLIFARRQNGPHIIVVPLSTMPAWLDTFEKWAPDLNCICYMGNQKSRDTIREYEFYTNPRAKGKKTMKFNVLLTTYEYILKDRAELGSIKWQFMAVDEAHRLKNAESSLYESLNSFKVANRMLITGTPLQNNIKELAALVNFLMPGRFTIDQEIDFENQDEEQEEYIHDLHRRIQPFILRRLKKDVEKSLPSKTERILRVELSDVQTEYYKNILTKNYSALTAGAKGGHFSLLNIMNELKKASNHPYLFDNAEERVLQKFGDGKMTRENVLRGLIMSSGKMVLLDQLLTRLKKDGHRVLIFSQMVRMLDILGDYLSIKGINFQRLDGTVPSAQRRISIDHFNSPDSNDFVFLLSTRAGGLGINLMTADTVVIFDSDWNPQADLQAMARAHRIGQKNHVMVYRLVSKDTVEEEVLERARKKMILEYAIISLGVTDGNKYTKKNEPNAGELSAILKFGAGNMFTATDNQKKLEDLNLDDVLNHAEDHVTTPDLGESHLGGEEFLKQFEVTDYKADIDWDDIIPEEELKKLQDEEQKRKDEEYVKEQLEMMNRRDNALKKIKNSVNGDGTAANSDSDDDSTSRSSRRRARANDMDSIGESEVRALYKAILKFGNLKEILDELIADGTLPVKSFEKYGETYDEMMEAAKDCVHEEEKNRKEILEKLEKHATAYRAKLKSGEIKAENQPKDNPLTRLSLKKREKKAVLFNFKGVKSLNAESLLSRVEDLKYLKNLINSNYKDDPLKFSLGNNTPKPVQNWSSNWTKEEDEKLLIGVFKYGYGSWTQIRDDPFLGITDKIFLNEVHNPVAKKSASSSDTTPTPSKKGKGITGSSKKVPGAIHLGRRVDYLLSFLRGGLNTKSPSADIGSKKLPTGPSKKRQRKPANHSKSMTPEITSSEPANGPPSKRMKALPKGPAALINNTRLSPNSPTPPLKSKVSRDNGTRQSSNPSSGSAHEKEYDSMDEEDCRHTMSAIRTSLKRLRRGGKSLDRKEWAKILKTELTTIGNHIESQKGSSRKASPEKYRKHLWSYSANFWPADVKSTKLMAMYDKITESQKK

Chain of Protein translocase subunit SecA (Escherichia coli (strain K12)) (P10408 whole entry): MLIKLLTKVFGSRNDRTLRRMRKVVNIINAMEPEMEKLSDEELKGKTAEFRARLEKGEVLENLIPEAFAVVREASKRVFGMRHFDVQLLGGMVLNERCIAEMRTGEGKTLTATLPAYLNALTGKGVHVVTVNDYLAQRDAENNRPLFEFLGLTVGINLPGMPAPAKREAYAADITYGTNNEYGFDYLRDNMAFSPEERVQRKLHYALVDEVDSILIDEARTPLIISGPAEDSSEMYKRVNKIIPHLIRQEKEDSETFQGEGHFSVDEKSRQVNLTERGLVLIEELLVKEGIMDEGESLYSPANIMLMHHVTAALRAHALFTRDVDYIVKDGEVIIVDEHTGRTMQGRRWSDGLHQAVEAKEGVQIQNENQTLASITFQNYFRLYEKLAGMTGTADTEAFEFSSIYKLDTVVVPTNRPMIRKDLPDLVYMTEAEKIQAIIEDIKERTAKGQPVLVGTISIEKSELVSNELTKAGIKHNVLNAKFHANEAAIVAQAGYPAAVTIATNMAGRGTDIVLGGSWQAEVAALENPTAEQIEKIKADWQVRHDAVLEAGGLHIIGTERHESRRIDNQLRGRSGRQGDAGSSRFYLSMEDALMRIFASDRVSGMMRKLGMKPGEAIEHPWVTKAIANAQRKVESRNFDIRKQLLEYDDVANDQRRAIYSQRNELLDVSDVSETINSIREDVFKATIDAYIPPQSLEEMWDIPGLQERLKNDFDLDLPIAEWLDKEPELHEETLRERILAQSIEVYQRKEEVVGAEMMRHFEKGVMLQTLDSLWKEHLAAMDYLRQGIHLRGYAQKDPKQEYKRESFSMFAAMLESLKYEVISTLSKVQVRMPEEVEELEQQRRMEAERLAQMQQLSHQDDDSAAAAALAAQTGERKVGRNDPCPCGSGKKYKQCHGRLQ
Chain of Sialic acid-binding Ig-like lectin 9 (Homo sapiens) (Q9Y336 whole entry): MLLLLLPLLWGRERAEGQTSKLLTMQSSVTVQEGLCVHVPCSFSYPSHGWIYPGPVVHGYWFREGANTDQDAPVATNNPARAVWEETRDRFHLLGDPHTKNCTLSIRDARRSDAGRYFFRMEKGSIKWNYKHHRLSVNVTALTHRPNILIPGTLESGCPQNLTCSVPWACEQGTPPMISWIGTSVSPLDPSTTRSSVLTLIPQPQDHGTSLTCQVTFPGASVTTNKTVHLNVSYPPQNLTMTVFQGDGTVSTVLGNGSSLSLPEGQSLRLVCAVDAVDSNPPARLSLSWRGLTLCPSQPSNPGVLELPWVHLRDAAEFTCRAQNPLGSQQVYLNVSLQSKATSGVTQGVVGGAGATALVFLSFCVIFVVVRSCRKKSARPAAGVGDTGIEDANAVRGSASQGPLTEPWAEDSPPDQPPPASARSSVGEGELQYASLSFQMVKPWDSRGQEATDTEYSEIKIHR

SMILES | Percent Effect [1] | Percent Effect [2] | Percent Effect [3] | Percent Effect [4] | Percent Effect (Trypanosoma cruzi) | Percent Effect [5] | Percent Effect [6] | Percent Effect (Homo sapiens) | Percent Effect [7] | Percent Effect [8] | Percent Effect [9]
COCCCC1(CO)CCCN(CCS(C)(=O)=O)C1 (stereo not given) | -1.54% | 0% | 3.61% | -1.71% | 0% | 1.36% | 2.13% | -0.331% | 2.15% | 5% | 2.4%
Cc1nc(C)n(CC2CCCCN2CC(=O)Nc2cccnc2)n1 (stereo not given) | -1.75% | 4.17% | -8.52% | 22% | 3.98% | 9.71% | 8.25% | -0.793% | 5.26% | 10.3% | -2.02%
O=C1CC(c2ccccc2)C2(CCN(CC3CC3)CC2)N1 (stereo not given) | -1.75% | 10.7% | 3.12% | -1.87% | 5.02% | -55% | 9.23% | 0.446% | 5.21% | 20% | -5.25%
N#Cc1cn(CC(=O)NC2CC2)c2ccc(Br)cc2c1=O | -3.54% | -2.67% | -3.82% | -2.14% | -1.27% | 2.6% | 14.7% | -0.582% | 0.546% | -3.7% | 74.8%
NCCn1nc(C2CCN(Cc3ccc(Cl)c(Cl)c3)C2)c2nccnc21 (stereo not given) | -3.22% | -14.9% | 7.43% | 0.383% | 2.37% | -4.41% | 8.74% | 7.68% | 1.07% | -1.3% | -23.3%

From ChEMBL document CHEMBL3988442, “University of Dundee, Small-Polar-MMV Screening Library” (2021)
